Measured values as given in PubChem BioAssay AID1159580 (chemical genetic matrix, 2015).
About 2,000 (36%) of roughly 5,500 compounds were called active. Roughly 18% stayed inconclusive and do not appear here. No stated cut-off is given here; in the data, active means normalized growth mostly below about 0.91 (no sharp cut-off); inconclusive means no clear call, values can overlap the other calls; inactive means mostly above about 0.92. This is one part of the list.

Assay: chemical genetic growth profiling, strain panel (AID 1159580);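 further: tested at 20 µM; growth read once vehicle control cultures reached saturation at 30 °C; 1 = growth at the plate median or of vehicle wells; lower values mean less growth of the strain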
Settings: growth OD

Measured: normalized growth

N[C@@H](CCC(=O)N[C@@H](CS)C(=O)NCC(=O)O)C(=O)O
inactive: S. cerevisiae deletion strains, locus YKL009W, strain mrt4, active compounds read low 0.954 | S. cerevisiae deletion strains, locus YKL068W, active compounds read low 0.996 | S. cerevisiae deletion strains, locus YKL085W, strain MDH1 (second series), active compounds read low 0.979 | S. cerevisiae deletion strains, locus YKL085W, strain MDH1, active compounds read low 0.979 | S. cerevisiae deletion strains, locus YKL160W, strain elf1, active compounds read low 0.978 | S. cerevisiae deletion strains, locus YKL190W, strain CNB1, active compounds read low 0.993 | S. cerevisiae deletion strains, locus YKR001C, strain vps1, active compounds read low 0.994 | S. cerevisiae deletion strains, locus YKR026C, strain gcn3, active compounds read low 0.987 | S. cerevisiae deletion strains, locus YKR091W, strain srl3, active compounds read low 0.985 | S. cerevisiae deletion strains, locus YLL001W, strain dnm1, active compounds read low 0.963 | S. cerevisiae deletion strains, locus YLL026W, active compounds read low 0.975 | S. cerevisiae deletion strains, locus YLL041C, strain sdh2, active compounds read low 1 | S. cerevisiae deletion strains, locus YLR027C, strain aat2, active compounds read low 0.97 | S. cerevisiae deletion strains, locus YLR039C, strain RIC1, active compounds read low 0.981 | S. cerevisiae deletion strains, locus YLR058C, strain SHM2, active compounds read low 0.996 | S. cerevisiae deletion strains, locus YLR102C, strain apc9, active compounds read low 0.986 | S. cerevisiae deletion strains, locus YLR113W, strain HOG1, active compounds read low 0.97 | S. cerevisiae deletion strains, locus YLR221C, strain rsa3, active compounds read low 1 | S. cerevisiae deletion strains, locus YLR258W, strain gsy2, active compounds read low 1.01 | S. cerevisiae deletion strains, locus YLR262C, strain YPT6 (second series), active compounds read low 1 | S. cerevisiae deletion strains, locus YLR262C, strain YPT6, active compounds read low 0.92 | S. cerevisiae deletion strains, locus YLR268W, strain sec22, active compounds read low 0.983 | S. cerevisiae deletion strains, locus YLR320W, strain mms22, active compounds read low 1.02 | S. cerevisiae deletion strains, locus YLR330W, strain CHS5, active compounds read low 0.999 | S. cerevisiae deletion strains, locus YLR342W, strain FKS1 (second series), active compounds read low 1.03 | S. cerevisiae deletion strains, locus YLR342W, strain FKS1, active compounds read low 0.982 | S. cerevisiae deletion strains, locus YLR357W, strain rsc2, active compounds read low 0.973 | S. cerevisiae deletion strains, locus YLR370C, strain arc18, active compounds read low 0.985 | S. cerevisiae deletion strains, locus YLR371W, strain rom2, active compounds read low 0.979 | S. cerevisiae deletion strains, locus YLR384C, strain iki3, active compounds read low 0.98 | S. cerevisiae deletion strains, locus YLR418C, strain cdc73, active compounds read low 0.98 | S. cerevisiae deletion strains, locus YML016C, strain PPZ1, active compounds read low 1 | S. cerevisiae deletion strains, locus YML032C, strain rad52, active compounds read low 0.989 | S. cerevisiae deletion strains, locus YML120C, strain ndi1, active compounds read low 0.981 | S. cerevisiae deletion strains, locus YML124C, strain tub3, active compounds read low 0.995 | S. cerevisiae deletion strains, locus YMR058W, strain fet3, active compounds read low 0.99 | S. cerevisiae deletion strains, locus YMR078C, strain ctf18, active compounds read low 0.977 | S. cerevisiae deletion strains, locus YMR125W, strain sto1, active compounds read low 1 | S. cerevisiae deletion strains, locus YMR129W, active compounds read low 1 | S. cerevisiae deletion strains, locus YMR205C, strain PFK2, active compounds read low 0.993 | S. cerevisiae deletion strains, locus YMR223W, strain ubp8, active compounds read low 0.985 | S. cerevisiae deletion strains, locus YMR231W, strain pep5, active compounds read low 1.02 | S. cerevisiae deletion strains, locus YMR307W, strain GAS1, active compounds read low 1.12 | S. cerevisiae deletion strains, locus YNL067W, strain RPL9B, active compounds read low 0.969 | S. cerevisiae deletion strains, locus YNL071W, strain lat1, active compounds read low 1.01 | S. cerevisiae deletion strains, locus YNL128W, strain TEP1, active compounds read low 0.963 | S. cerevisiae deletion strains, locus YNL183C, strain NPR1, active compounds read low 0.97 | S. cerevisiae deletion strains, locus YNL209W, strain ssb2, active compounds read low 1.01 | S. cerevisiae deletion strains, locus YNL233W, strain BNI4, active compounds read low 0.989 | S. cerevisiae deletion strains, locus YNL248C, strain rpa49, active compounds read low 1.03 | S. cerevisiae deletion strains, locus YNL250W, strain rad50, active compounds read low 0.987 | S. cerevisiae deletion strains, locus YNL271C, strain bni1, active compounds read low 0.982 | S. cerevisiae deletion strains, locus YNL298W, strain CLA4, active compounds read low 0.986 | S. cerevisiae deletion strains, locus YNL307C, strain MCK1, active compounds read low 0.99 | S. cerevisiae deletion strains, locus YNL322C, strain KRE1 (second series), active compounds read low 0.998 | S. cerevisiae deletion strains, locus YNR049C, strain mso1, active compounds read low 0.996 | S. cerevisiae deletion strains, locus YNR052C, strain pop2, active compounds read low 0.988 | S. cerevisiae deletion strains, locus YOL006C, strain TOP1, active compounds read low 0.986 | S. cerevisiae deletion strains, locus YOL012C, strain htz1 0.759 | S. cerevisiae deletion strains, locus YOL147C, strain pex11, active compounds read low 0.995 | S. cerevisiae deletion strains, locus YOR001W, strain rrp6, active compounds read low 0.971 | S. cerevisiae deletion strains, locus YOR061W, strain CKA2, active compounds read low 0.993 | S. cerevisiae deletion strains, locus YOR069W, strain VPS5, active compounds read low 1 | S. cerevisiae deletion strains, locus YOR070C, strain gyp1, active compounds read low 1.02 | S. cerevisiae deletion strains, locus YOR080W, strain dia2, active compounds read low 0.988 | S. cerevisiae deletion strains, locus YOR083W, strain WHI5, active compounds read low 0.973 | S. cerevisiae deletion strains, locus YOR106W, strain vam3, active compounds read low 0.987 | S. cerevisiae deletion strains, locus YOR136W, strain idh2, active compounds read low 0.993 | S. cerevisiae deletion strains, locus YOR144C, strain elg1, active compounds read low 0.995 | S. cerevisiae deletion strains, locus YOR184W, strain ser1, active compounds read low 0.989 | S. cerevisiae deletion strains, locus YOR231W, strain MKK1, active compounds read low 0.966 | S. cerevisiae deletion strains, locus YOR265W, strain rbl2, active compounds read low 0.996 | S. cerevisiae deletion strains, locus YOR270C, strain vph1, active compounds read low 1.03 | S. cerevisiae deletion strains, locus YOR290C, strain snf2, active compounds read low 1.01 | S. cerevisiae deletion strains, locus YOR316C, strain cot1, active compounds read low 0.998 | S. cerevisiae deletion strains, locus YPL051W, strain arl3, active compounds read low 0.993 | S. cerevisiae deletion strains, locus YPL078C, strain atp4, active compounds read low 0.972 | S. cerevisiae deletion strains, locus YPL106C, strain sse1, active compounds read low 0.985 | S. cerevisiae deletion strains, locus YPL240C, strain hsp82, active compounds read low 1.01 | S. cerevisiae deletion strains, locus YPL241C, strain CIN2, active compounds read low 0.993 | S. cerevisiae deletion strains, locus YPL256C, strain CLN2, active compounds read low 0.913 | S. cerevisiae deletion strains, locus YPR119W, strain clb2, active compounds read low 0.988 | S. cerevisiae deletion strains, locus YPR141C, strain kar3, active compounds read low 0.981 | S. cerevisiae deletion strains, locus YPR163C, strain tif3, active compounds read low 0.996 | S. cerevisiae deletion strains, locus YPR167C, strain met16, active compounds read low 0.98 | S. cerevisiae deletion strains, strain wtn01, active compounds read low 0.984 | S. cerevisiae strains, strain wild type, active compounds read low 0.998
